Laboratory results: PubChem BioAssay (NCATS)
Inconclusive results are not listed. The source made the active and inactive calls. Unless noted, the call rests on the fitted dose curve; in most records, active means well fitted curve in the direction sought with a large enough effect; inconclusive means small, poorly fitted or top-dose-only effect, or another doubt; inactive means no such curve, though single readings can be large; an effect the other way counts as inactive or inconclusive.

What was measured:
[1] = qHTS to identify inhibitors of the type 1 interferon - major histocompatibility complex class I in skeletal muscle: primary screen against the NCATS Mechanism Interrogation Plate v5.0 (MIPE) Libary (AID 1347411);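 further: plate controls were vehicle for no effect and reference inhibitor for full effect; nearly all actives have a fitted effect of over 65% in size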
Method in brief: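 HLA-B HiBit myoblasts, dexamethasone-free medium + 4 ng/ml IFN-b, 24 h compound, 11-pt 1:3 from 46 uM final. Readout: Nano-Glo HiBiT lytic luminescence after 10 min lysis, RT.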

[2] = Primary qHTS for inhibitors of nuclear receptor binding SET domain protein 2 (NSD2) in an isogenic RCH-ACV NSD2 p.E1099K mutant (9B) (AID 1645876); further: nearly all actives have a fitted effect of over 70% in size; further: potency means the concentration at half of the fitted maximal effect
[3] = molecular target: Glutathione peroxidase 1 (Homo sapiens) (UniProt P07203); test: Primary qHTS Assay for Inhibitors of Recombinant Selenoprotein Glutathione Peroxidase 1 (GPX1) (AID 1845191); further: nearly all actives have a fitted effect of over 65% in size
Method in brief: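 GPX1 10 nM, GR 100 nM, GSH 1 mM, NADPH 0.5 mM, CHP 0.5 mM (final). 30-min cpd preincubation, RT. Ex340/Em450 read t=0, t=15 min.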

[4] = molecular target: Phospholipid hydroperoxide glutathione peroxidase GPX4 (Homo sapiens) (UniProt P36969); test: Primary qHTS Assay for Inhibitors of Recombinant Selenoprotein Glutathione Peroxidase 4 (GPX4) (AID 1845192); settings: outcome: dose series up to 50 µM unless noted; further: nearly all actives have a fitted effect of over 65% in size
Method in brief: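 qHTS, GR-coupled: GPX4 200 nM + cpd 30 min RT → GSH 1 mM, NADPH 0.5 mM, GR 100 nM → CHP 0.5 mM start; fluor 340/450 at t0 and t15 min; no-enzyme wells as control.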

[5] = qHTS drug screen for cell cycle checkpoint inhibitors in PARPi-resistant BRCA-mutant ovarian cancer cell lines. (AID 1963452; calls by dose curve); settings: PEO1/OlaR viability, CellTiter-Glo luminescence, 96 h, stronger effect = lower value
Method in brief: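 PEO1, PEO4 and PEO1/OlaR ovarian cancer cells, 600 per well, exposed 96 h at 37C to a dilution series. Viability read by CellTiter-Glo luminescence, normalized to DMSO and empty wells; activity summarized as Z-AUC.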

[6] = Primary qHTS for inhibitors of nuclear receptor binding SET domain protein 2 (NSD2) in an RCH-ACV wild type WT cells (2C) (AID 1645877); further: nearly all actives have a fitted effect of over 70% in size; further: potency means the concentration at half of the fitted maximal effect
[7] = measured here: PEO1 parental Z-AUC

Chain of Glutathione peroxidase 1 (Homo sapiens) (P07203 whole entry, looked up): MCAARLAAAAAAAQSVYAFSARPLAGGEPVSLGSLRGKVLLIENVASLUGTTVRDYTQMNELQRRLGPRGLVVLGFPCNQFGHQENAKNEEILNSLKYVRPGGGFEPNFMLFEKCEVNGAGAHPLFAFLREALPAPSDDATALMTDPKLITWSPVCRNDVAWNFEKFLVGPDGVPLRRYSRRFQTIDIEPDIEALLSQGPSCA
Chain of Phospholipid hydroperoxide glutathione peroxidase GPX4 (Homo sapiens) (P36969 whole entry, looked up): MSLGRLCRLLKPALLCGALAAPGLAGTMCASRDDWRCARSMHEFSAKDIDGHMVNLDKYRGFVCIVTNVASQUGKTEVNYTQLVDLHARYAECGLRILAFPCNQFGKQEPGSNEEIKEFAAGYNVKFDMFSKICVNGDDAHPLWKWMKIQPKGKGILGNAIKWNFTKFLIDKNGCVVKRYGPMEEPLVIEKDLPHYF

Row | Compound | Potency [1] | Potency [2] | Potency [3] | Potency [4] | Z-AUC [5] | Z-AUC [5, 7] | Z-AUC ([5]; measured here: PEO4 Z-AUC) | Potency [6]
1 | N=C(N)c1ccc2nc(-c3cc(CC(=O)N[C@@H](CC(=O)O)C(=O)O)cc(-c4cc(S(N)(=O)=O)ccc4O)c3O)[nH]c2c1 | inactive | inactive | inactive | inactive | -0.76 (inactive) | -0.562 | -0.379 | 
2 | CONC(=O)Nc1ccc(-c2sc3c(c2CN(C)C)c(=O)n(-c2ccc(OC)nn2)c(=O)n3Cc2c(F)cccc2F)cc1 | inactive | inactive | inactive |  | 0.387 (inactive) | 0.895 | 0.818 | 
3 | CC(C)(O)c1coc(S(=O)(=O)NC(=O)Nc2c3c(cc4c2CCC4)CCC3)c1 | inactive | inactive | inactive |  | -0.755 (inactive) | -0.798 | -1 | 
4 | O=C(NO)c1cnc(NC2(c3cccc(F)c3)CCCCC2)nc1 | inactive | 14.8 µM (active) | inactive | inactive | -1.41 (inactive) | -0.775 | -0.635 | 
5 | CSC[C@H]1CN(Cc2c[nH]c3c(N)ncnc23)C[C@@H]1O | inactive | inactive | inactive | inactive | 1.09 (inactive) | 0.706 | 1.05 | 
6 | CCn1c(=O)c2c(nc(/C=C/c3ccc(OC)c(OC)c3)n2C)n(CC)c1=O | inactive | inactive | inactive |  | 0.577 (inactive) | 0.401 | 0.882 | 
7 | CC(=O)N[C@H]1[C@H](O[C@@H]2c3ccc(c(Cl)c3)Oc3cc4cc(c3O[C@@H]3O[C@H](CO)[C@@H](O)[C@H](O)[C@H]3NC(=O)CCCCCCCC(C)C)Oc3ccc(cc3Cl)C[C@H]3NC(=O)[C@H](N)c5ccc(O)c(c5)Oc5cc(O)cc(c5)[C@H](NC3=O)C(=O)N[C@H]4C(=O)N[C@H]3C(=O)N[C@@H]2C(=O)N[C@@H](C(=O)O)c2cc(O)cc(O[C@H]4O[C@H](CO)[C@@H](O)[C@H](O)[C@@H]4O)c2-c2cc3ccc2O)O[C@H](CO)[C@@H](O)[C@@H]1O | inactive | inactive |  |  | 0.721 (inactive) | 0.652 | 1.05 | inactive
8 | CC(C)(O)CS(=O)(=O)Nc1ccc2c(c1)CCN(C(=O)COc1cccnc1)C2 | inactive | 0.0372 µM (active) |  | inactive | -2.38 (inactive) | -2.73 | -2.65 | 0.0332 µM (active)
9 | O=c1ncccn1[C@@H]1O[C@H](CO)[C@@H](O)[C@H]1O | inactive | inactive | inactive |  | -0.938 (inactive) | -0.911 | -1.39 | 
